Screening results deposited in PubChem by National Center for Advancing Translational Sciences (NCATS).
In the library only some 2.3% were active in any assay of this set; here they are far more common.
FUS yeast rescue = FUS proteinopathy suppression in yeast | S. cerevisiae FUS-expressing, growth rescue, OD600, 24 h | Potency, µM (top dose mostly 76.6 µM), usual class: activators | hit rate 0.24% among 390,000;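 note: potency is the fitted concentration of half-maximal effect; plate controls were DMSO vehicle for no effect and reference control for full effect; nearly all actives have a fitted effect of over 55% in size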
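Steps: raffinose overnight preculture; dilution to OD 0.005 in 2% galactose minimal medium; compound addition (concentration series); 24hr at 30C, 99% humidity; absorbance read at 600 nm.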
TRPV1 potentiator = potentiators of human vanilloid receptor 1 (TRPV1); Q8NER1; TRPV1-expressing cells, Fluo-8 calcium influx, capsaicin EC20 potentiation; potentiation, % at 8.33 µM; hit rate 0.02% among 320,000; AID 540277; in the data active = potentiation above about 80%; inconclusive = between about 30% and that limit; note: 0% is about no effect
Target sequence (Q8NER1 whole entry, looked up): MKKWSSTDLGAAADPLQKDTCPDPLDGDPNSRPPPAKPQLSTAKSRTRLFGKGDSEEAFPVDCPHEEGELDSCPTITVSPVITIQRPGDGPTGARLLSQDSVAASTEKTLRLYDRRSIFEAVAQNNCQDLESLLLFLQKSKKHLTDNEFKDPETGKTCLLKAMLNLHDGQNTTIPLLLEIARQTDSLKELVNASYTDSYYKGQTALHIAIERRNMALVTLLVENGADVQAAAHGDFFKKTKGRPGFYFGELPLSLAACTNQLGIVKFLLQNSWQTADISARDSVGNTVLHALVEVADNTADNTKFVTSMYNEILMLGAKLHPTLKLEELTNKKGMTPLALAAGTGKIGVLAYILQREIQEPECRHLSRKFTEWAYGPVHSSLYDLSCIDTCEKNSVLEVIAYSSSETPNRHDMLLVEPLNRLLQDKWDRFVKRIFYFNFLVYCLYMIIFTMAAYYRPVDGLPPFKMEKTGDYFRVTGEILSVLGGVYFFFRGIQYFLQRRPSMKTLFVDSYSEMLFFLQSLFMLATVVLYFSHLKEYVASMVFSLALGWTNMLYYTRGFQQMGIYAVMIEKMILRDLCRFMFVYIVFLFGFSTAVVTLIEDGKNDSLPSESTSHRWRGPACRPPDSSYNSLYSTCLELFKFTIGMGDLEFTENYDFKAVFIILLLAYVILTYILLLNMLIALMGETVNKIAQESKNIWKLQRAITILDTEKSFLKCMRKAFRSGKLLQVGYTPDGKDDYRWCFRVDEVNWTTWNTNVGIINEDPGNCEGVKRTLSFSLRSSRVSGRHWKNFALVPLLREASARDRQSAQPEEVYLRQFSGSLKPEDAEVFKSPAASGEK
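Fluo-8 calcium influx in TRPV1-expressing cells, kinetic read (ex 480/em 520 nm). Compound added and read 3 min for agonist activity, followed by capsaicin at EC20 final and 2 min further read for enhancement.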
TRPV1 ag = agonists of human vanilloid receptor 1 (TRPV1); Q8NER1; TRPV1-expressing cells, Fluo-8 calcium influx, agonist mode; activation, % at 8.33 µM; hit rate 0.19% among 320,000; AID 540275; in the data active = activation above about 80%; inconclusive = between about 30% and that limit; note: 0% is about no effect
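Fluo-8 calcium influx in TRPV1-expressing cells, kinetic read (ex 480/em 520 nm). Compound added and read 3 min for agonist activity, followed by capsaicin at EC20 final and 2 min further read for enhancement.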
ELG1 DNA repair = ELG1-dependent DNA repair inhibition; AID 504467; HEK293T ELG1-luciferase reporter, luminescence, 16 h; DNA damage induced by 5-fluorouridine; hit rate 2.3% among 330,000; Potency, µM (doses to about 46.1 µM), for the others: top-dose activity change, negative = inhibition, usual class: inhibitors; note: potency is the fitted concentration of half-maximal effect; % is set by controls: 0 for no effect and ±100 for the full control effect; nearly all actives have a fitted effect of over 55% in size
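HEK293T cells expressing luciferase-tagged ELG1 (2,000/well) received 5-Fluorouridine plus compound or DMSO for 16 hr at 37 °C. Luciferase was read by ONE-Glo luminescence after 30 min at room temperature.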
Giardia kill = Giardia lamblia killing | Giardia lamblia trophozoite viability | activity change, % at 7.66 µM, hits read low | hit rate 0.15% among 340,000; in the data active = activity change below about -80%; inconclusive = between about -30% and that limit;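 note: parasites exposed to compound for two days anaerobically before the ATP read; % is set by controls: 0 for no effect and ±100 for the full control effect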
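Compounds were tested on trophozoites seeded at 100 cells/well and held 48 hrs at 37 deg C anaerobically. An ATP-based luminescent kit measured the remaining live cells.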
* marks the source's active call; other numbers are inactive results; i = inactive; ? = inconclusive; · = no result shown. Unless noted, calls come from the whole dose curve; as a rule, active = well fitted curve in the direction sought with a large enough effect; inconclusive = small, poorly fitted or top-dose-only effect, or another doubt; inactive = no such curve, though single readings can be large; an effect the other way counts as inactive or inconclusive.

SMILES	FUS yeast rescue	TRPV1 potentiator	TRPV1 ag	ELG1 DNA repair	Giardia kill
Cc1ccc2nc(-c3ccc(F)cc3)c(Cc3ccccc3C(F)(F)F)n2c1	i	·	·	·	·
O=C1c2ccccc2C(=O)N1CCSc1nc2ccccc2c(=O)n1CCCN1CCOCC1	i	-3	-2	7%	2
O=C(Nc1ccccc1)c1ccc(-n2nncc2-c2ccccc2)cc1	·	·	·	·	-26
CC(=O)c1cccc(NC(=O)Nc2cnn(Cc3ccc(Cl)cc3Cl)c2)c1	i	-10	?	26µM*	-3
O=C(c1cc(-c2ccncc2)nc2ccccc12)N1CCN(c2ccccc2O)CC1	18µM*	-17	-2	?	-4
COc1ccc(OC)c(-n2c(SCC(=O)NCC3CCCO3)nc3ccccc3c2=O)c1 (stereo not drawn)	i	·	·	13%	-2
COCCn1c(C)cc(C2=NNC(=Nc3ccccc3)SC2)c1C	10µM*	24	-3	?	-19
CCOC(=O)c1ccc(N2C(=O)c3n[nH]c(-c4ccco4)c3C2c2ccc(O)c(OCC)c2)cc1 (stereo not drawn)	i	·	·	·	·
Cc1ccc(-c2csc(=Nc3cccnc3)n2CCCN2CCCC2=O)cc1C	i	0	8	?	-15
CCn1c(-c2cc(-c3ccc(C)cc3)nc3ccccc23)n[nH]c1=S	i	6	?	-4%	-4
c1ccc(SC23CCCCN(CCC2)[C@]32CO2)cc1 (stereo partly drawn)	i	·	·	·	·
COc1ccccc1NC(=O)C1CCN(S(=O)(=O)c2ccc3c(c2)oc(=O)n3C)CC1	i	·	·	·	·
CCC(CC)C(=O)N(CCc1ccc(OC)cc1)Cc1nc2ccccc2c(=O)[nH]1	i	7	3	23µM*	?
COc1ccc(NC(=O)c2cc3ccccc3o2)cc1S(=O)(=O)N1CCCCC1	i	·	·	21µM*	6
CCN(C[C@H]1N[C@@](Cc2ccccc2)(C(=O)OC)[C@H]2C(=O)N(C)C(=O)[C@@H]12)S(=O)(=O)c1ccc(C(F)(F)F)cc1	?	·	·	23µM*	-3
COc1ccc(NC(=O)CN(c2ccc(C)cc2)S(=O)(=O)c2c(C)nn(C)c2C)cc1	i	10	-6	4%	-4
O=C(NCc1ccco1)c1cc(-c2ccccc2)c(N2CCOCC2)s1	i	-4	?	21µM*	15
O=[N+]([O-])c1cccc(NC(=S)Nc2nc(-c3ccc(Cl)cc3Cl)cs2)c1	·	-4	25	11%	·
COc1cc(Cl)nn(-c2ccccc2)c1=O	·	-1	-5	9%	-8
CCOC(=O)C1CCCN(CC(=O)Nc2c(C(=O)OC)[nH]c3ccc(Cl)cc23)C1 (stereo not drawn)	i	11	?	21µM*	-7
C(=N\Nc1nc(Nc2ccccc2)nc(N2CCOCC2)n1)/c1c[nH]c2ccccc12	28µM*	12	-8	16µM*	20
COC(=O)[C@@]1(Cc2ccc(F)cc2)[C@H]2c3cc(C(=O)N(C)C)n(CCF)c3C[C@H]2CN1C(=O)c1ccccc1	i	·	·	·	·
CC(C)[n+]1ccn(C2=C([O-])c3ccccc3C(=O)/C2=N\S(=O)(=O)c2ccccc2)c1	i	20	3	23µM*	-8
COc1ccc(OCC(=O)Nc2ccc(NC(=O)c3cccs3)c(OC)c2)cc1	i	-11	6	?	8
O=C1c2ccccc2C(=O)c2c1cccc2-n1nnc2ccccc21	i	9	1	-1%	8
SMILES	FUS yeast rescue	TRPV1 potentiator	TRPV1 ag	ELG1 DNA repair	Giardia kill
COc1ccc(/C=N/Nc2cc(C)nc(N3CCOCC3)n2)cc1	i	-16	?	?	3
COc1cccc(C(=O)COc2ccc(NC(=O)c3cccs3)cc2)c1	·	-5	25	15µM*	-8
COc1ccc(C(=O)Nc2ccccc2N2CCN(C(=O)C(C)C)CC2)cc1Cl	i	-11	?	23µM*	-9
COc1ccccc1-c1nc(SCC(=O)NCc2ccc(C)cc2)c2c(=O)n(C)c(=O)n(C)c2n1	i	·	·	·	·
CCOC(=O)c1nc(Nc2ccc(C(=O)O)cc2)c2ccccc2n1	i	0	0	12%	-3
Cc1cc(=O)oc2c1ccc1oc(/C(=N/O)c3ccccc3)c(C)c12	i	13	0	16µM*	-3
Cc1nn(C)c(C)c1/C=C/C(=O)O	i	1	-1	-1%	-14
COc1ccc(NC(=O)CCCSc2nc(-c3ccco3)cc(C(F)(F)F)n2)cc1OC	?	-10	83*	21µM*	13
COc1ccc(OC)c(NC(=O)N2c3ccccc3Sc3ccccc32)c1	i	·	·	·	·
COc1ccc(Nc2ncnc3scc(-c4ccc(F)cc4)c23)cc1	i	·	·	·	·
Cc1cc(C)c2nc(SCC(=O)N3CC(=O)Nc4ccccc43)c(C#N)cc2c1	i	22	0	?	-20
COc1ccc(Cl)cc1N1C(=O)/C(=C\c2sccc2C)N=C1SCC(=O)NC1CC1	?	7	14	16µM*	8
Cc1cc(C)c2c(=O)c3c(oc2c1)C(=O)N(CCCOC(C)C)C3c1ccccc1F (stereo not drawn)	i	·	·	·	·
COc1ccccc1NC(=O)N(Cc1ccco1)Cc1cc2c(C)ccc(C)c2[nH]c1=O	i	28	2	5.2µM*	5
CN1CCN(C2=CC3=CC(=C(C#N)C#N)CCC3CC2)CC1 (stereo not drawn)	i	-5	184*	0%	-2
O=C(CSc1nc2ccccc2c(=O)n1CCC(=O)N1CCCCC1)NCc1ccccc1	i	0	3	15µM*	-25
N#Cc1cc(Cl)c(N2CCOCC2)cc1C#N	i	-7	-2	?	-4
O=C(COc1ccc(NC(=O)c2cccs2)cc1)c1ccc(F)cc1	·	-11	28	14%	-15
COc1ccc(NC(=O)c2cc(-c3ccccn3)nc3ccccc23)cc1S(=O)(=O)N(C)C	·	-6	-1	?	4
Cc1ccc(NC(=O)c2ccc(-c3nn(C)c(=O)c4ccccc34)cc2)cc1	i	-10	4	?	0
